Results published in PubChem BioAssay AID504895 (National Center for Advancing Translational Sciences (NCATS), 2011).
Records with an inconclusive call do not appear. Active and inactive are the calls of the source. Calls follow the shape of the dose curve; as a rule, active = well fitted curve in the direction sought with a large enough effect; inconclusive = small, poorly fitted or top-dose-only effect, or another doubt; inactive = no such curve, though single readings can be large or run the other way.

What follows are compounds tested against Protein phosphatase EYA2 (Homo sapiens) (UniProt O00167) (assay: Inhibitors of Eya2ED: Hit Confirmation in Primary Screen). Conditions: Recombinant Eya2ED, OMFP fluorescence phosphatase assay; series mostly up to 76.9 µM; activity change, negative = inhibition: at the top concentration.
Sequence of Protein phosphatase EYA2 (Homo sapiens) (O00167 whole entry, looked up): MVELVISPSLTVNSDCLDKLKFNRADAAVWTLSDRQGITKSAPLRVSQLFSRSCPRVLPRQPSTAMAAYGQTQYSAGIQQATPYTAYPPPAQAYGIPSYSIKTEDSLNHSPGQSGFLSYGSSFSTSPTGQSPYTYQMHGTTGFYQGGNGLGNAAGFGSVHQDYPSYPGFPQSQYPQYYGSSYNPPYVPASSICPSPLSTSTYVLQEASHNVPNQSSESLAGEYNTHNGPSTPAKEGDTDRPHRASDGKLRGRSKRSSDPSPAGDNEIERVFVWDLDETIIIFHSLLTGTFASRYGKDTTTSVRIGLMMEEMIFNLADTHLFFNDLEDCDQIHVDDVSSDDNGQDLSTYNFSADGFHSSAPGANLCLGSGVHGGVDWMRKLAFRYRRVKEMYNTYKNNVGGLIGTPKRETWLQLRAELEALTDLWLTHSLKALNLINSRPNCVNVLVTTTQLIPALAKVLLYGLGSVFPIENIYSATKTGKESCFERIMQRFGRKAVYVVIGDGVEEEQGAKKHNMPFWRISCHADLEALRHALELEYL
Method in brief: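 Hits were retested as 12-point titrations. Compound sat 10 min at ambient with Eya2 (0.2 uM in dispense) in HEPES pH 7.5 buffer with NaCl, MgCl2, BSA and DTT, then OMFP substrate (50 uM in dispense) was added. Dephosphorylation was read by fluorescence at 485/525 nm after a further 10 min.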

Activity change, negative = inhibition, inactive:
O=C(O)/C=C/C(=O)Nc1ccc2nccnc2c1 -13.7%
CC1(c2ccccc2Cl)NC(=O)N(CC(=O)N2CCc3ccccc3C2)C1=O (configuration not stated) -2.47%
COc1ccccc1N1C(=O)C2C3C=CC(C3)C2C1=O (configuration not stated) -21%
CS(=O)(=O)c1ccc2nc(NC(=O)c3cccc([N+](=O)[O-])c3)sc2c1 1.43%
Cc1ccc2occ(/C=N/NC(=O)[C@@H](N)Cc3ccccc3)c(=O)c2c1 12.1%
COc1ccc(NS(=O)(=O)c2cc([N+](=O)[O-])ccc2NN=Cc2ccccc2OCC(=O)O)cc1 3.46%
COc1ccc(NC(=O)CNc2cc(S(=O)(=O)N3CCOCC3)ccc2N2CCOCC2)c(OC)c1 -11.5%
O=C(COC(=O)c1ccccc1Nc1cccc(C(F)(F)F)c1)NCc1ccco1 -6.79%
O=C(Cc1coc2cc(O)ccc12)NNC(=O)c1ccc(Br)s1 -14.3%
Cc1c(NC(=O)C(C)OC(=O)CCC2CCCC2)c(=O)n(-c2ccccc2)n1C (configuration not stated) 13.1%
Cc1c(NS(=O)(=O)c2ccc(N)cc2)c(=O)n(-c2ccccc2)n1C -15.5%
CC(NC(=S)NNS(=O)(=O)c1ccc(C(C)(C)C)cc1)c1ccccc1 (configuration not stated) -17.1%
